Measurements reported in the supplement of paper PMC6555819.

Tests used:
Assay in all cases: PBM binding z-score (relative to random genomic background probes); higher = stronger binding; sequences stand for … in GC…GCGATTGACAGCGTAGAATGAAGG
[1] = test system: RARb homodimer (NR concentration 270 nM)
How it was run: (§1)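 Binding z-scores were set against random background probes. The data came from custom Agilent 4×180K protein-binding microarrays carrying double-stranded probes with 34-nt variable regions, incubated 1 h with ligand-free nuclear receptor dimers. Partner-specific antibodies detected binding, and scanned fluorescence was regression-normalized.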

[2] = test system: RARg:RXRa (NR concentration 270 nM, RXRa partner concentration 90 nM)
How it was run: as §1

[3] = test system: RARg homodimer (NR concentration 270 nM)
How it was run: as §1

[4] = test system: RXRa DBDmut IVT, anti-RXR (DBD mutation: RXRa K156A/R161A, NR concentration 90 nM)
How it was run: as §1

[5] = test system: RXRa homodimer (NR concentration 180 nM)
How it was run: as §1

[6] = test system: THRa:RXRa (NR concentration 90 nM, RXRa partner concentration 90 nM)
How it was run: as §1

[7] = test system: THRa homodimer (NR concentration 90 nM)
How it was run: as §1

[8] = test system: VDR homodimer (NR concentration 270 nM)
How it was run: as §1

Sequence	PBM binding z-score [1]	PBM binding z-score [2]	PBM binding z-score [3]	PBM binding z-score [4]	PBM binding z-score [5]	PBM binding z-score [6]	PBM binding z-score [7]	PBM binding z-score [8]
TCAGACAGTTGAAGGTAACTCAGGTACGCAGTCG	-0.0141	0.206	0.167	1.29	0.943	1.17	0.195	0.508
TCTTGTAGATCAACAGGAGGTTAAAAAAGATCGA	0.404	0.947	0.461	0.247	0.896	0.886	-0.654	0.215
CAAACTAGGTAAAAGGTCAAAGTCGAGCCAACCA	4.69	6.32	5.16	1.67	7.54	4.01	1.07	2.02
CCTAGTTGGTCAAGGTCACACTCGCTATAGGTAC	4.05	4.19	4.5	2.44	3.96	3.92	4.03	3.42
CAAACTTGGTCAAGGTCAAAGTCGGTTTGTGCCA	4.26	4.46	4.37	2.33	4.72	3.92	3.4	3.32
CAAACTAGGTCAAGAGGCCAAAGTCCGCTTCCCG	3.79	4.65	4.83	1.85	2.98	2.75	0.986	1.03
ATCTCTAGGGAAAAGTTCAGTGAATCCCGAGGAT	2.03	1.23	1.69	0.323	0.636	0.24	-0.457	1.22
ATCGAAAGGTCGACGAGGTGTGTATACACCGTTT	2.54	4.07	3.97	1.18	4.14	2.22	-0.542	0.527
GATACAGGGTCAGCTCGAGGCCAGAGTATGGAAA	3.45	6.05	4.74	1.23	4.4	3.83	0.628	0.917
TCTTGTAGATCAAAGGTTAAGAAGGCCGAAGCCT	1.58	1.95	0.702	0.627	3.37	1.51	-0.402	0.0638
AGTCAATGTTCAGGACGAGGTAACGTAAAGCACG	0.0341	0.243	0.459	-0.371	0.279	2.16	1.78	0.209
TAGCGTAGGTCATGGGCCAGTATACCACGCGAAC	2.74	4.61	4.67	-0.189	4.73	2.38	-0.142	0.0635
CCTACTGAGCCATTCAGAGGTCATTGATCATATG	4.08	3.93	2.95	1.66	4.41	3.21	1.58	3.71
ATCTCTTGGTAAAAGTTCAGTGAATCCCGAGGAT	2.43	1.43	1.95	0.705	1.02	0.75	0.436	1.86
CGAACTAGGTCAAGAACAGTGAATCTCCGCACGC	2.48	3.31	4	1.65	2.36	2.33	0.755	0.197
CTCGAAAGGTCGTGCTCAGGTGACTATACCAAAC	3.17	5.21	3.82	2.15	4.78	4.26	1.69	0.845
AGAACGAGGGCAATGAGTTGATATCACGGGTGGC	1.12	1.33	1.45	2.15	1.2	1.17	-0.128	2.71
CCTAGTCGGTCAAGGTCACACACGCTATAGGTAC	4.9	5.15	5.64	2.13	4.64	4.26	4.28	3.91
ACTACCAGGCCAAGTTTGGGTCACTCAAACAAAG	2.49	2.52	1.72	0.137	0.944	2.86	1.72	0.598

Sequence	PBM binding z-score [1]	PBM binding z-score [2]	PBM binding z-score [3]	PBM binding z-score [4]	PBM binding z-score [5]	PBM binding z-score [6]	PBM binding z-score [7]	PBM binding z-score [8]
ACAGACAGGTGAGTGAAGGTAACTCACCTGGACG	0.335	0.343	0.628	-0.647	0.429	1.83	-0.0711	-0.74
TAGCCTAGGTCATTCAGGGGCCAGGATAGAAAGC	3.18	6.27	4.6	1.8	2.86	3.57	0.667	1.6
CCTAGCAGGCCAAGGTCACTCAAGCATTTCGCTT	3.82	3.82	3.92	1.05	3.51	3.66	2.88	2.2
CCCACTGGGCCACGAAAGGTCATTGATTCAGTGA	4.6	4.7	4.33	-0.145	4.87	4.11	1.09	2.4
CCTCGGAGGACAGAAGTTCAGAGCTGTCCGCTTT	1.88	1.28	1.36	0.706	-0.0645	0.325	-0.73	0.521
GTACCAAGGTGAATAGGTCGTTAATGAGTAGGCG	1.88	2.4	1.37	-0.112	1.7	1.7	0.636	0.459
AGAATGAGGTTTCCAAAGATCAGGGAAACGCTTG	-0.579	-0.0652	-0.103	-0.247	0.124	-0.118	-0.311	-0.385
TAGCCTAGGTCATGGCCCAGTATACCACGCGAAC	3.06	4.47	4.41	0.508	3.73	3.38	1.49	0.698
CCTACTGGGCCAAAAGTCATTGATTCCAATGCTC	0.0261	0.13	0.053	0.0698	0.153	-0.256	-0.418	-0.212
CCGAGTAGGTTATGGTGCATTCAGGCAACGGTGA	1.06	0.337	0.381	0.527	0.5	0.6	0.468	0.619
GCTTATAGGTAATACAAGGTGAAAGTCCGATTGT	1.05	0.63	0.649	0.59	0.772	4.28	1.16	0.227
CCTCGGAGGACAGATGGTCAGAGCTGTCCGCTTT	0.0769	0.0731	0.421	-0.0448	-0.625	-0.175	-0.332	-0.436
GTACCAAGGTGACTAGGTCGTTGATGAGTAGGCG	0.945	0.955	0.808	-0.648	0.837	1.87	0.333	0.099
TCTCGGAGGACACGAAGGTCAGAGCTTTCCAGAG	3.78	2.79	3.63	0.904	1.69	2.87	0.784	1.03
CTTAGCAGGCCAGGGTCACTCAAGCATTTCGCTT	2.87	2.99	2.53	0.934	3.39	2.93	1.32	1.28
TAGCCTAGGTCAGATCGCGCCAGTATACGCTATA	1.68	2.64	3.2	-0.216	1.22	1.61	0.165	-0.0657
ATCGAAAGGTCTTGAGGTGAGTATACAGAAAGGC	1.41	1.77	1.87	-0.483	1.48	2.34	1.21	-0.0653
TCGAGTAGGTGAGTCGGGGCATTCAGCCAACATA	0.348	-0.294	-0.378	0.0607	-0.201	0.829	-0.305	0.0574
TAGCCTAGGTCATTGCGCCAGTATAGTACGCATC	2.53	3.8	3.99	1.74	3	2.8	1.07	1.54

Sequence	PBM binding z-score [1]	PBM binding z-score [2]	PBM binding z-score [3]	PBM binding z-score [4]	PBM binding z-score [5]	PBM binding z-score [6]	PBM binding z-score [7]	PBM binding z-score [8]
ATACCAAGGTGATCGTGAGGTCGTTGAGACTAAC	1.66	2.25	0.747	0.611	1.66	3.4	2.38	2.82
AATACAGGGTCATCGTAGGCCGGAGTACGCACAG	3.49	5.55	5.08	3.69	6.23	4.13	1.46	3.63
ATCGAAAGGTCGTGAGGTGCGTATACAGAAAGGC	2.59	4.2	3.57	1.16	4.65	2.45	-0.17	1.59
AGAATGAGGTTGTACGTAGATCAGGGAAGAAAGT	0.561	0.15	0.156	0.679	0.32	0.638	0.288	0.389
TCTCTGAGGACACGAAAGGTCAGAGCTCGACATC	4.78	4.77	5.31	1.55	3.99	4.45	4.15	1.21
CAACCTAGGTCAAAGGTCAAAGTCGAGCCAACCA	5.33	9.2	7.77	3.16	10.1	5.01	1.81	3.91
AGAATGAGGTTATTAAGATCAGGGACTTGCGGTC	0.973	1.12	0.814	1.92	1.82	2.09	0.617	1.36
ACAGACAGGTGAATGAAGGTAACTCAGCTGGACG	0.0507	0.439	0.784	-0.296	0.534	2.08	-0.448	-0.781
ACTTACGGGTCAACGAGCTTATAGCACGCGTATA	2.92	5.34	5.01	1.56	6.14	2.46	0.0469	0.846
CGTCCAAGGACAGCAGGTCAGTGAAAGCGACGTG	2.36	1.72	2.06	0.0474	0.679	2.46	0.788	-0.264
CGGCCAAGGTCAAGGTCAGTGAAAGAGACTCGAA	5.16	6.85	7.69	3.48	6.81	4.33	2.89	2.95
TCGAGTAGGTTACCAATGGGGCATTCACCTTTCT	1.29	1.38	0.58	0.49	0.913	0.504	-0.317	-0.574
GCTCGGAGGACGAGGTCAGAGCTTTGTCCGTAGA	2.89	3.06	2.84	0.606	3.19	3.09	1.51	1.26
TCATATAGGTAATATAGGTGAAAGTCGGCATCTA	0.281	0.454	0.522	1.2	0.79	0.364	-0.347	0.0956
GGAACGAGGGCAAGTTGATCGCAGAGTTTGATGG	1.5	1.49	1.89	2.28	0.723	1.2	-0.251	1.58
CCTACTGGGCCAAAAAGATCATTGATGCCGATAA	-0.443	-0.189	0.104	-0.443	-0.145	-0.348	-0.71	-0.266
CCAGAAAGGTGAGAAGGTAACTCAGCCTCGATTA	1.43	2.36	1.91	0.256	1.53	0.725	0.0189	-0.238
CCGACTGGGGCCGAAAGGTTACCATACCATCCGG	2.41	2.18	1.28	-0.679	2.15	1.14	-0.247	-0.349
